Experimental data published in PubChem BioAssay AID1822 (The Scripps Research Institute Molecular Screening Center, 2009).
Several values for one entry are separate records, joined by “and”; a condition that tells them apart may be missing. Equal values may be shown once. Screen size: about 290,000 compounds; about 3,500 (1.2%) were called active.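 How the source made its calls: active means inhibition above the campaign mean inhibition over all tested compounds plus 3 SD (cut at about 28% in these data); inactive means the rest.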 The sample as a whole holds a higher share of actives than the screen did.

Tested on: M18 aspartyl aminopeptidase (Plasmodium falciparum 3D7)
Experiment: PfM18AAP inhibitors, malaria aminopeptidase, primary screen, biochemical, QFRET, recombinant enzyme (AID 1822);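 further: 0% = plate median of test compound wells and 100% = 2 mM ZnCl2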
Conditions: H-Glu-NHMec fluorogenic cleavage, at 7.35 µM, stronger effect = higher value

inhibition, active:
COc1cc(Br)cc(/C=N/c2ncn[nH]2)c1O 61.7%
Oc1ccc(/C=N/Nc2ccc(C(F)(F)F)cn2)cc1O 34.4%
c1ccc2sc(NN=C3CCCC3)nc2c1 43.7%
CC(C)(C)C(=O)OCc1nc(-c2ccc(O)c(O)c2)cs1 58.2%
ONC(=Nc1ccccc1)c1ccccc1Cl 40.1%
C=CCNC(=S)NNc1ncnc2sc3c(c12)CC(C)(C)OC3 30.1%
CCOC(=O)NNc1cc(C(F)(F)F)ccn1 49.5%
CCOC(=O)c1c(/N=C/C2C(=O)CC(C)(C)CC2=O)sc(C)c1C 28.8%
O=C(O)CCn1c(O)c(C=C2N=c3ccccc3=N2)sc1=S 37.6%
CCOc1ccc(C2C3=C(CCCC3=O)N(CC(=O)O)C3=C2C(=O)CCC3)cc1 32.6%
COc1ccc(-c2csc(Nc3ccc(O)cc3)n2)cc1 28.1%
N#Cc1ccc(C(c2ccc(C#N)cc2)n2cncn2)cc1 51.3%
NNc1nc2c(Cl)cccc2s1 28.1%
Oc1ccc(/C=N/NC2=NCCCCC2)c(O)c1 40.1%
CC(C(=O)Nc1ccc(O)c(C(=O)O)c1)N1C(=O)/C(=C/c2cccs2)SC1=S (configuration not stated) 30.4%
COc1ccc(OCC(=O)Nc2nnc(-c3ccco3)s2)cc1 29.5%
CNC(=S)NNC(=O)c1ccc(N(C)C)cc1 37.4%
CC1CC2=C(CC1/C=N/NC(N)=S)C(C)(C)CCC2 (configuration not stated) 30.5%
O=C(Cn1c[n+](CC(=O)c2ccc([N+](=O)[O-])cc2)cn1)c1ccc([N+](=O)[O-])cc1 50.9% and 63.7%

inhibition, inactive:
O=C(CSc1ccc(/C=N/NC(=O)c2cccc(F)c2)o1)Nc1ccccc1 6.13%
COc1ccccc1NC(=O)CCC(=O)N1CC(C)Oc2ccc(C)cc21 (configuration not stated) -4.62%
CC1CCN(S(=O)(=O)c2ccc3c(ccn3CC(=O)O)c2)CC1 4.44%
Cc1ccc(C(=O)N/C(=C\c2ccco2)C(=O)N2CCSCC2)cc1C -11%
Cc1ccc(C(=O)NC(=S)NCCN2CCOCC2)cc1 -7.16%
Cc1ccc(N2C(=O)C3C4C=CC(CC4)C3C2=O)cc1Br (configuration not stated) -1.4%
Oc1ccc(Cl)cc1/C=N/c1nc2ccccc2[nH]1 0.82%
Cc1ccccc1N1CCN(CC(=O)NCc2ccc(Cl)cc2)CC1 4.87%
Cc1cccn2c(=O)c3cc(C(=O)NCCN4CCOCC4)c(=N)n(Cc4cccnc4)c3nc12 7.09%
CCn1cc(CCC(=O)NCc2ccc(F)cc2)c2ccccc21 -10.5%
CCn1c(SCC(=O)N/N=C/c2ccncc2)nc2ccccc21 -5.49%
CN(C)c1ccc(-c2nnc(-c3cccnc3)o2)cc1 10.3%
CCn1c2ccc(F)cc2c2nnc(SCCN3CCOCC3)nc21 10.1%
CC(=O)NC(CC(=O)O)c1ccc(F)cc1 (configuration not stated) 4.92%
CCn1c(SCC(=O)NNC(=O)c2ccc(OC)cc2)nnc1C(C)C 4.07%
CC1CN(C(=O)CCC(=O)NCCCN2CCC(Cc3ccccc3)CC2)c2cc(Cl)ccc2O1 (configuration not stated) -5.3%
O=C(CN1C(=O)NC2(CCCCC2)C1=O)NCCc1c[nH]c2ccccc12 0.15%
Brc1ccccc1/C=N/Nc1nc2ccccc2o1 -0.38%
O=C1CC(c2ccccc2)=NN1c1ccc([N+](=O)[O-])cc1 0.8%
O=C(N/N=C/c1ccco1)c1ccc(C(=O)N/N=C/c2ccco2)o1 6.04%
COc1cc(NC(=S)N2CCCC(C)C2)cc(OC)c1OC (configuration not stated) 16.2%
COc1ccc(CC(=O)Nc2nc(-c3ccc(F)c(F)c3)cs2)cc1OC 0.44%
Cc1ccsc1/C=N/NC(=O)Cc1cc(=O)[nH][nH]1 1.38%
CC1CCN(C(=O)CCc2nnc3ccc(NCc4ccco4)nn23)CC1 23.2%
CCOc1ccc(C2C(C#N)=C(N)N(N(C)C)C3=C2C(=O)CCC3)cc1 (configuration not stated) 8.27%
CCOc1ccc(C(=O)Nc2cccc(SC)c2)cc1 -1.4%
COc1cc(N2C(=O)CSC2=S)cc(OC)c1OC 6.36%
CCc1cccc(C)c1NC(=O)CSc1nnc(-c2ccco2)n1N 3.63%
CCc1ccc(C(CNc2nc(C(F)(F)F)nc3ccccc23)N(C)C)cc1 (configuration not stated) 2.51%
O=C(CN(Cc1ccccc1)C(=O)CCC(=O)Nc1ccccn1)NCCc1ccccc1 0.21%
CC(=O)Nc1ccc(Nc2c3ccccc3nc3ccccc23)cc1 4.35%
COc1ccccc1OCC(=O)Nc1c2c(nn1-c1ccc(F)cc1)CS(=O)(=O)C2 -3.07%
C/C(=C\C(=O)c1cccnc1)Nc1ccc(C)c(C)c1 1.47%
CC(=O)c1ccc(-c2ccc(Cn3c(C)nc4cc(N)c(C)nc43)cc2)cc1 -5.95%
O=C(NC1Cc2ccccc2C1)c1cc(COc2cccc(C(F)(F)F)c2)on1 0.88%
CCn1c(SCC(=O)Nc2ccc(Br)cc2)nc2sc3c(c2c1=O)CCN(C)C3 7.65%
COc1cccc(COc2ccc(N(C)S(=O)(=O)c3ccccc3)cc2)c1 4.14%
O=c1[nH]c2c(c(=O)n1Cc1ccccc1)CCC2 -7.19%
Cc1ccc(N(C(=O)CNC(=O)c2ccco2)C(C(=O)NC2CCCC2)c2ccncc2)cc1 (configuration not stated) 0.63%
CCC(C)NC(=O)CSC1=Nc2ccccc2C2=NC(CCC(=O)NCc3ccco3)C(=O)N12 (configuration not stated) -0.47%
S=c1[nH]nc(-c2ccco2)n1/N=C/c1ccccc1 19.4%
Cc1ccc(S(=O)(=O)N(CC(=O)NN=C2CCN(C)CC2)c2ccc(F)cc2)cc1 -4.43%
O=c1c2cc([N+](=O)[O-])ccc2nc2n1CCC2 3.84%
O=C(CSc1nc(-c2ccccc2)cs1)Nc1cccc([N+](=O)[O-])c1 1.5%
CC(C)c1ccc(NC(=S)NC2CC3C=CC2C3)cc1 (configuration not stated) -6.48%
CCCOc1ccc(C2NC(=O)NC(c3ccccc3)=C2C(C)=O)cc1OCC (configuration not stated) -0.97%
O=S(=O)(c1ccc(Cl)cc1)c1nc(-c2ccccc2F)oc1NCCN1CCOCC1 1.96%
NC(=O)c1c(NC(=O)c2ccccc2)sc2c1CCCC2 1.26%
Cc1ccc(-n2c(C)cc(/C=N/Nc3ccc([N+](=O)[O-])cn3)c2C)c(C)c1 7.66%
Cc1c(C)c2ccc(OCC(=O)N3CCC(C(=O)O)CC3)c(C)c2oc1=O 3.02%
NC(=O)N/N=C\c1cccs1 1.75%
CC1(C(=O)N/N=C/c2cc3c(cc2Br)OCO3)CC1(Br)Br (configuration not stated) 7.28%
c1cnc(N2CCN(c3ccc4ccccc4n3)CC2)nc1 -7.11%
C#CCOc1ccc(/C=C2/C(=O)NN(c3ccccc3)C2=O)cc1OC 22%
CCOc1ccc(S(=O)(=O)N2CCN=C2Cc2ccccc2)cc1C -0.06%
Cc1csc(=Nc2ccccc2)n1CCO 2.31%
Oc1c(C(c2cccs2)N2CCN(c3ccc(F)cc3)CC2)sc2ncnn12 (configuration not stated) 16.4%
O=C(Cc1ccccc1)Nc1c(C(=O)N2CCCCCC2)cnn1-c1ccccc1 5.1%
Cc1cc(-c2n[nH]c(=S)n2/N=C/c2ccco2)n[nH]1 6.34%
O=C(CCc1nnc2ccc(NCc3ccco3)nn12)Nc1cc(F)ccc1F 26%
O=C(CN1C(=O)CSC1=O)N1CCCC(Nc2ccc(F)cc2)C1 (configuration not stated) -12.5%
COc1ccccc1OCc1nc2ccccc2s1 2.93%
COc1ccc(-c2cn(-c3ccc(OC)cc3)c(=S)[nH]2)cc1 24.3%
COc1ccc(C(CNC(=O)COc2ccc([N+](=O)[O-])cc2)N2CCCCC2)cc1 (configuration not stated) -7.22%
O=C(NCc1cccnc1)C12CC3CC(CC(C3)C1)C2 -7.72%
COc1ccc(CCNC(=O)c2ccc(CS(=O)(=O)c3ccc(Br)cc3)o2)cc1OC -0.17%
C/C(=N\NC(=O)c1ccccc1F)c1ccccn1 -8.33%
CN(CC(=O)NCCN1CCOCC1)S(=O)(=O)c1ccc(F)cc1 -0.36%
CCc1c(C)sc(NC(=O)c2cccs2)c1C(N)=O -38.8%
Cc1ccc(C)c(NC(=S)NNC(=S)Nc2ccc(C(C)C)cc2)c1 3.44%
CN(C)/C=C1/C(=O)Nc2ccccc21 7.19%
CCCN1Cc2cccc(C(=O)Nc3ccc(S(=O)(=O)N4CCCCCC4)cc3)c2C1=O 3.06%
CCOc1ccc(/C=N/NC(=O)CSc2ccccn2)cc1O -7.37%
Cc1cc(C)nc(Nc2cc([N+](=O)[O-])ccc2C)n1 -2.82%
Cc1ccc(C)c(NC(=O)CCC(=O)NNC(=O)c2cccs2)c1 -0.77%
C/C(=N\NC(=O)c1ccc(C)cc1)C1C(=O)c2ccccc2C1=O 9.83%
Cn1c(=O)c([N+](=O)[O-])c(Oc2ccccc2)c2ccccc21 24%
Oc1ccc(N=Cc2sc3ccccc3c2Cl)cc1 21.1%
